PubChem BioAssay (NCI)
Compounds without any hit were thinned out: in the full panel of roughly 83,000, 20% have a hit.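 Note: values are percent growth. 100 is the growth of untreated cells, values between 100 and 0 indicate rising inhibition; between -100 and 0 indicates cell death.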 Calls of active or inactive are those of the source. How the source made its calls: active means growth percent below 10; inactive means the rest.

Key:
Assay in all cases: NCI-60 one-dose screen, 48 h (100 = growth as untreated, 0 = no growth, -100 = all killed)
Details in all cases: 10 µM unless noted
T-47D breast = tested on: T-47D breast
BT-549 breast = tested on: BT-549 breast
MDA-MB-435 melanoma = tested on: MDA-MB-435 melanoma
SW-620 colon = tested on: SW-620 colon
MCF7 breast = tested on: MCF7 breast
HCT-116 colon = tested on: HCT-116 colon
HCC-2998 colon = tested on: HCC-2998 colon
KM12 colon = tested on: KM12 colon

Measured: growth

CCOc1cccc(-c2nc(N)nc(Nc3ccccc3SSc3ccccc3Nc3nc(N)nc(-c4cccc(OCC)c4)n3)n2)c1
inactive: T-47D breast 44.5% | BT-549 breast 78.7% | MDA-MB-435 melanoma 88.8% | SW-620 colon 76.4% | MCF7 breast 70.1% | HCT-116 colon 57.2% | HCC-2998 colon 97.8% | KM12 colon 40.6%

C=CC(=O)N[C@@H](/C=C/C(=O)OCC)Cc1ccc(-c2cc(Cl)cc(Cl)c2)cc1
inactive: SW-620 colon 11.7% | HCT-116 colon 11.1% | HCC-2998 colon 41.6% | KM12 colon 24.2%
active: T-47D breast -4.93% | BT-549 breast 4.23% | MDA-MB-435 melanoma 1.71% | MCF7 breast 4.06%

COc1ccc(C(=O)c2cc(OC)c(OC)c(OC)c2)cc1O
active: MDA-MB-435 melanoma -41.1% | MCF7 breast 6.25% | HCT-116 colon 4.24% | KM12 colon 9.38%
inactive: T-47D breast 54.7% | BT-549 breast 12% | SW-620 colon 22.3% | HCC-2998 colon 12.4%

CCOC(=O)CCN(CC(C)C)C(=S)Nc1ccccc1
inactive: T-47D breast 105% | BT-549 breast 106% | MDA-MB-435 melanoma 102% | SW-620 colon 107% | MCF7 breast 98.8% | HCT-116 colon 95.9% | HCC-2998 colon 108% | KM12 colon 104%

COCc1cnccc1NC1CCCCCC1
inactive: T-47D breast 98.7% | BT-549 breast 119% | MDA-MB-435 melanoma 104% | SW-620 colon 99.3% | MCF7 breast 97.2% | HCT-116 colon 100% | HCC-2998 colon 103% | KM12 colon 100%

COc1ccc(C/C(C)=C(/c2ccc(OCCCN(C)C)cc2)c2ccc(OC(C)=O)cc2)cc1
inactive: T-47D breast 56.4% | BT-549 breast 89% | MDA-MB-435 melanoma 48.4% | SW-620 colon 87.8% | MCF7 breast 18.1% | HCT-116 colon 55.3% | HCC-2998 colon 70.3% | KM12 colon 80.7%

O=C(c1nnc(Nc2ccccc2Br)o1)c1c[nH]c2ccccc12
inactive: T-47D breast 79.6% | BT-549 breast 103% | MDA-MB-435 melanoma 101% | SW-620 colon 98.7% | MCF7 breast 77.2% | HCT-116 colon 88.4% | HCC-2998 colon 88.6% | KM12 colon 81.7%

N#CC(C#N)=Cc1cc2ccccc2nc1Oc1ccc(C(F)(F)F)cc1
inactive: T-47D breast 90.6% | BT-549 breast 96.2% | MDA-MB-435 melanoma 97% | SW-620 colon 74.5% | MCF7 breast 56.9% | HCT-116 colon 89.8% | HCC-2998 colon 106% | KM12 colon 88.5%

C[C@H]1[C@H](C)CC[C@]2(C(=O)Nc3ccc4ncccc4c3)CC[C@]3(C)C(=CC[C@@H]4[C@@]5(C)CCCNC(C)(C)[C@@H]5CC[C@]43C)[C@H]12
active: MDA-MB-435 melanoma -91.8% | SW-620 colon -83.9% | MCF7 breast -83.4% | HCT-116 colon -100% | HCC-2998 colon -84.4% | KM12 colon -60.5%
inactive: T-47D breast 78% | BT-549 breast 92%

COc1ccc(/C=C/c2nc(Nc3ccc(S(=O)(=O)NC(C)=O)cc3)c3ccccc3n2)cc1
inactive: T-47D breast 67.7% | BT-549 breast 86.8% | MDA-MB-435 melanoma 63% | SW-620 colon 68.2% | MCF7 breast 46.7% | HCT-116 colon 47.4% | HCC-2998 colon 82.1% | KM12 colon 57.8%

COc1cc2nc(-c3ccc(C(F)(F)F)cc3)cc(OCCN3CCCCC3)c2cc1OC
inactive: T-47D breast 85.1% | BT-549 breast 40.4% | MDA-MB-435 melanoma 90.5% | SW-620 colon 98.8% | MCF7 breast 79.5% | HCT-116 colon 45.8% | HCC-2998 colon 76.7% | KM12 colon 80.3%

CCOc1ccc(/C=N/Nc2cc(C)nc3ccc(Br)cc23)cc1
inactive: T-47D breast 89.2% | BT-549 breast 91.3% | MDA-MB-435 melanoma 92.6% | SW-620 colon 55.2% | MCF7 breast 75.8% | HCT-116 colon 36.6% | HCC-2998 colon 100% | KM12 colon 84.6%

CC(C)(C)c1ccc(NS(=O)(=O)c2ccc3nc(NC(=O)c4cnccn4)[nH]c3c2)cc1
active: MDA-MB-435 melanoma -41%
inactive: T-47D breast 25.6% | BT-549 breast 26.6% | SW-620 colon 18.1% | MCF7 breast 18% | HCT-116 colon 25.4% | HCC-2998 colon 70.2% | KM12 colon 16.6%

Oc1ccc(C(c2ccc(O)cc2)c2ccc(Br)cn2)cc1
inactive: MDA-MB-435 melanoma 100% | SW-620 colon 102% | HCT-116 colon 19.4% | KM12 colon 16%
active: T-47D breast -38.5% | BT-549 breast -42.6% | MCF7 breast -20.5% | HCC-2998 colon 3.49%

N#CC1=C(N)Oc2c(cnn2-c2ccc([N+](=O)[O-])cc2[N+](=O)[O-])C1c1ccccc1 (stereo not drawn)
inactive: T-47D breast 98% | BT-549 breast 107% | MDA-MB-435 melanoma 101% | SW-620 colon 96.2% | MCF7 breast 97% | HCT-116 colon 100% | HCC-2998 colon 101% | KM12 colon 101%

N#CC1C(C#N)C2c3ccccc3C=CN2C1C(=O)c1ccc(Br)cc1 (stereo not drawn)
inactive: T-47D breast 91.8% | BT-549 breast 103% | MDA-MB-435 melanoma 100% | SW-620 colon 99.2% | MCF7 breast 92.5% | HCT-116 colon 87.7% | HCC-2998 colon 112% | KM12 colon 99.2%
